Laboratory results from PubChem BioAssay.
Active and inactive are the calls of the source. Unless noted, how the calls were made is not given here.

Key:
[1] = anti-His antibody binders, primary screen, artefact control for SMM control protein annotation, biochemical, small-molecule microarray, 635 nm fluorescence (AID 1128); conditions: anti-His Alexa647 antibody binding, higher = more signal;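 further: score merges feature fluorescence with signal-to-noise for each printed compound spot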
[2] = test system: Human papillomavirus type 1a E7 protein (residues 1-88); test: HPV1a E7 small-molecule binders, primary screen, biochemical, small-molecule microarray, residues 1-88, 635 nm (AID 1129); conditions: small-molecule microarray binding, fluorescence 635 nm; higher = more signal
[3] = molecular target: Focal adhesion kinase 1 (Homo sapiens) (UniProt Q05397); test: small-molecule microarray binders of FAK, primary screen, biochemical, 635/667 nm fluorescence, BSA, DTT (AID 1130); conditions: PTK2 binding, 635 nm fluorescence, higher = more signal;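 further: composite of spot emission at 667 nm and signal to noise over triplicate slides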
[4] = test system: Fibrinogen (Alexa647-labelled); test: fibrinogen binders on compound microarrays, profiling panel, artefact control for SMM control-protein annotation, biochemical, small-molecule microarray, 635/667 nm fluorescence (AID 1131); conditions: fibrinogen-A647 binding fluorescence, higher = more signal;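 further: z-score merges 667 nm fluorescence with per-spot signal-to-noise over triplicate slides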
[5] = molecular target: Follistatin (Homo sapiens) (UniProt P19883); test: follistatin binders on small-molecule microarrays, primary screen, biochemical, small-molecule microarray, 635/667 nm fluorescence (AID 1132); conditions: FST binding, 635 nm fluorescence, higher = more signal
[6] = molecular target: Fibroblast growth factor 2 (Homo sapiens) (UniProt P09038); test: FGF2 binders on small-molecule microarrays, primary screen, biochemical, small-molecule microarray, 635/667 nm fluorescence (AID 1133); conditions: small-molecule microarray binding, FGF2, fluorescence 635/667; higher = more signal
[7] = mitochondrial membrane potential change in A549 cells, profiling panel, cell-based, JC-1 fluorescence, basal, 24 h, 100 nL (AID 1138); conditions: higher = more signal;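 further: A549 lung adenocarcinoma cells under basal conditions with no added stimulus; test concentration not given here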
Lefty1 = Lefty1 binders on small-molecule microarrays, primary screen, biochemical, small-molecule microarray, 635/667 nm fluorescence (AID 1139); conditions: small-molecule microarray binding, fluorescence 635/667; higher = more signal
[8] = test system: wheat germ agglutinin (Triticum aestivum), Alexa647-labelled; test: wheat germ agglutinin binders on compound microarrays, profiling panel, artefact control for SMM control-protein annotation, biochemical, small-molecule microarray, 635/667 nm fluorescence (AID 1140); conditions: WGA-A647 binding, 635 nm fluorescence, higher = more signal;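 further: score merges 667 nm feature emission with signal to noise over triplicate slides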
[9] = molecular target: Luciferin 4-monooxygenase (Photinus pyralis) (UniProt P08659); test: firefly luciferase enzyme inhibitors, primary screen, biochemical, luminescence, purified enzyme, 2006 set (AID 1141); conditions: SteadyGlo luminescence, 30 min, higher = more signal, called active from +8 up or from −8 down;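 further: cell-free assay with purified firefly luciferase at 100 ng per well in PBS; test concentration not given here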
[10] = test system: Wnt5a (protein binding on small-molecule microarray); test: Wnt5a binders on small-molecule microarray, primary screen, biophysical, 635/667 nm fluorescence (AID 1142); conditions: 635 nm fluorescence, higher = more signal;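 further: fluorescence read at 667 nm with signal to noise per printed feature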
[11] = cell viability in Huh7 cells, primary screen, cytotoxicity control for HCV replication inhibitor project, CellTiter-Glo luminescence, basal, 48 h (AID 1143); conditions: Huh7 HCV replicon, higher = more signal, called active from +8 up or from −8 down;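 further: Huh7 hepatoma cells carrying a hepatitis C replication reporter with no stimulus; test concentration not given here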
[12] = P. aeruginosa biofilm formation inhibitors, primary screen, PAO1 strain, BacTiter-Glo luminescence, LB-PBS (AID 1144); conditions: 12 h, higher = more signal
[13] = CREB reporter modulators without forskolin, primary screen, cell-based, PC12, CRE-LacZ reporter, unstimulated (AID 1145); conditions: no forskolin, luminescence, 4.5 h, higher = more signal, called active from +8 up or from −8 down
[14] = CREB reporter modulators under forskolin, primary screen, cell-based, PC12, CRE-LacZ reporter, forskolin-stimulated (AID 1146); conditions: luminescence, 4.5 h, higher = more signal, called active from +8 up or from −8 down;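 further: PC12 cells with 6xCRE LacZ reporter stimulated by forskolin 10 µM; beta-galactosidase reporter signal reflecting CREB driven transcription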
[15] = molecular target: Streptavidin (Streptomyces avidinii) (UniProt P22629); test: streptavidin binders on small-molecule microarray, primary screen, artefact control for SMM compound annotation, biophysical, 635/667 nm fluorescence (AID 1147); conditions: streptavidin binding, higher = more signal;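 further: signal reflects streptavidin binding to arrayed compounds as a control protein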
[16] = small-molecule binders of probe aInhba, primary screen, biochemical, small-molecule microarray, 635/667 nm fluorescence (AID 1148); conditions: higher = more signal;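 further: score merges 667nm spot fluorescence with signal-to-noise for antibody binding to printed compounds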
Torsin-1A (Homo sapiens) [17] = molecular target: Torsin-1A (Homo sapiens) (UniProt O14656); test: torsin A binders from cell lysate, primary screen, small-molecule microarray, wild-type, 635/667 nm (AID 1149); conditions: COS7 hTOR1A-WT lysate, 635 nm fluorescence, higher = more signal
Torsin-1A (Homo sapiens) [18] = molecular target: Torsin-1A (Homo sapiens) (UniProt O14656); test: small-molecule binders of mutant TOR1A in lysate, primary screen, cell lysate, small-molecule microarray, COS7 lysate, 635/667 nm fluorescence (AID 1150); conditions: COS7 hTOR1A mutant lysate, 635 nm fluorescence, higher = more signal;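 further: score pools 667 nm emission and signal to noise measuring lysate protein binding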
[19] = test system: Sonic hedgehog protein (Shh); test: small-molecule binders of Shh protein, primary screen, biochemical, small-molecule microarray, 635/667 nm fluorescence (AID 1151); conditions: small-molecule microarray binding, 635 nm fluorescence; higher = more signal;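 further: Shh protein binding to compounds spotted on small-molecule microarray slides; score combines spot fluorescence intensity with signal-to-noise across triplicate slides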

Chain of Luciferin 4-monooxygenase (Photinus pyralis) (P08659 whole entry, looked up): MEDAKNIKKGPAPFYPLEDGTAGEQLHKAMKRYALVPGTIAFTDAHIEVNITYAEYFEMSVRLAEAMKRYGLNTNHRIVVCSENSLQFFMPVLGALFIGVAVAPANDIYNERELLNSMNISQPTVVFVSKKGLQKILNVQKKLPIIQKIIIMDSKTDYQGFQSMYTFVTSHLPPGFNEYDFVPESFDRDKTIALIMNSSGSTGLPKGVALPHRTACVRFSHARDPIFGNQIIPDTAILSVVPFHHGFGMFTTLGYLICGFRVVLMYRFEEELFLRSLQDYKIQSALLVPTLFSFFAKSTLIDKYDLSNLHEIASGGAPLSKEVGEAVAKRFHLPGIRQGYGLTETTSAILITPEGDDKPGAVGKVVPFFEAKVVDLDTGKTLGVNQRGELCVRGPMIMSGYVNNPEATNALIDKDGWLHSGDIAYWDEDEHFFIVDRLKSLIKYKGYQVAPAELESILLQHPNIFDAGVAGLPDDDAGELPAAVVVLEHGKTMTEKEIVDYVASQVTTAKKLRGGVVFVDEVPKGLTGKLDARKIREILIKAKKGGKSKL
Chain of Focal adhesion kinase 1 (Homo sapiens) (Q05397 whole entry, looked up): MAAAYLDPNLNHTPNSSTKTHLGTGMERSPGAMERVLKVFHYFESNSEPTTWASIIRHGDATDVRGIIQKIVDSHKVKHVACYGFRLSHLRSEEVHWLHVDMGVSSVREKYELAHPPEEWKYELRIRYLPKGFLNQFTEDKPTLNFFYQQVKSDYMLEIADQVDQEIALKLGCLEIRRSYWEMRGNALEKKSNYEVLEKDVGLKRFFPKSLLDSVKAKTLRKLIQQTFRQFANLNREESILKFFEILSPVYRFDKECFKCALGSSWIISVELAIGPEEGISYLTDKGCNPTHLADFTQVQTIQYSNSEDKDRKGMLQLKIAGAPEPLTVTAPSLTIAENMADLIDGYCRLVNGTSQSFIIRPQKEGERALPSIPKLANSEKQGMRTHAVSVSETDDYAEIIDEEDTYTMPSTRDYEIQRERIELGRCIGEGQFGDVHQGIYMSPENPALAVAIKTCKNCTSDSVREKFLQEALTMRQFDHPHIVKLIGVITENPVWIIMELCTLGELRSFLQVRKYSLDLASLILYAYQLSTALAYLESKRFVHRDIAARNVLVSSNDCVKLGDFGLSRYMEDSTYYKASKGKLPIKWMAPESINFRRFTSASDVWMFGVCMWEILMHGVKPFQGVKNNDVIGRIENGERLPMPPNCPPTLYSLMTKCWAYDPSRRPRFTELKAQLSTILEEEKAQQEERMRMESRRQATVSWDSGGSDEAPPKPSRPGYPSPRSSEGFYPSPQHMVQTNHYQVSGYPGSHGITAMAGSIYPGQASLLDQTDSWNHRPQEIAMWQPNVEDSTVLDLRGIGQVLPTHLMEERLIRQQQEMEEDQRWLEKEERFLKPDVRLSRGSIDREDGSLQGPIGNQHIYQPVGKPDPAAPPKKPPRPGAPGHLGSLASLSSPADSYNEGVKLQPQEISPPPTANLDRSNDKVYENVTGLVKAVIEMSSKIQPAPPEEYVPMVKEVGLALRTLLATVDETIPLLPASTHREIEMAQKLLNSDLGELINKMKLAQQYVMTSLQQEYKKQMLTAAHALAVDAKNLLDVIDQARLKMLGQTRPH
Chain of Streptavidin (Streptomyces avidinii) (P22629 whole entry, looked up): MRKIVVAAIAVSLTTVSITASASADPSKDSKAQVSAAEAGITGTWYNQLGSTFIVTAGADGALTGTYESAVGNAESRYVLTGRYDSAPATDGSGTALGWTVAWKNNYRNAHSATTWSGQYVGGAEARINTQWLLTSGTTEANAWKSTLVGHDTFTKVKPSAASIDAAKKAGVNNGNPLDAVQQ
Chain of Fibroblast growth factor 2 (Homo sapiens) (P09038 whole entry, looked up): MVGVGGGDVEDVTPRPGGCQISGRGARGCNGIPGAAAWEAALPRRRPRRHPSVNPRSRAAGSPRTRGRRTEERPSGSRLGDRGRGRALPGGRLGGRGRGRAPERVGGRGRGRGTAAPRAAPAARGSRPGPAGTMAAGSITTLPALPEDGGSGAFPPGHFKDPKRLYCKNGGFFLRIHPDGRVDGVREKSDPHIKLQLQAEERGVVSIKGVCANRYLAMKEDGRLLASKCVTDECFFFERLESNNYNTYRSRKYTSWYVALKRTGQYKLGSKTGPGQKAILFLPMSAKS
Chain of Torsin-1A (Homo sapiens) (O14656 whole entry, looked up): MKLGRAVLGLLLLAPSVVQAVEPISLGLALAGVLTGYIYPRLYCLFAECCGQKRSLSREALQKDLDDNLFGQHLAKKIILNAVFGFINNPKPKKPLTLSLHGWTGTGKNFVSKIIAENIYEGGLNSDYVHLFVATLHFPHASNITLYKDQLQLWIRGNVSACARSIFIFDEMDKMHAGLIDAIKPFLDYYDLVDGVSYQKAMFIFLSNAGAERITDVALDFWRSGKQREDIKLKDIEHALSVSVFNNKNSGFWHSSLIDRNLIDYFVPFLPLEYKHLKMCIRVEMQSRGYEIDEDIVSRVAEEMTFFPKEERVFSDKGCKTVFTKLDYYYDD
Chain of Follistatin (Homo sapiens) (P19883 whole entry, looked up): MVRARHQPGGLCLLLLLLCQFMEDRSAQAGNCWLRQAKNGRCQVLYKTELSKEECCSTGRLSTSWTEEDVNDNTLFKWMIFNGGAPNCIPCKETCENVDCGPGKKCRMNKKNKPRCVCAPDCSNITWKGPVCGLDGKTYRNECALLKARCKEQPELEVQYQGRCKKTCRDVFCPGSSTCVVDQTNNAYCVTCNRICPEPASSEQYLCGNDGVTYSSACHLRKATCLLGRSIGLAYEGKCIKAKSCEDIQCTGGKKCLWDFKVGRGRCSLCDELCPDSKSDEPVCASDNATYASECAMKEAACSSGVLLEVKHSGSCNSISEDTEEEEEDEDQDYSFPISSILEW

Compound	composite z-score [1]	composite z-score [2]	composite z-score [3]	composite z-score [4]	composite z-score [5]	composite z-score [6]	z-score [7]	composite z-score (Lefty1)	composite z-score [8]	z-score [9]	composite z-score [10]	z-score [11]	z-score [12]	z-score [13]	z-score [14]	composite z-score [15]	composite z-score [16]	composite z-score (Torsin-1A (Homo sapiens) [17])	composite z-score (Torsin-1A (Homo sapiens) [18])	composite z-score [19]
CC(C)C(=C=CC[C@@H](O)c1ccccc1OCCO)C[C@@H](O)c1cc(Cl)cc(Cl)c1O	1.46	1.23	-0.14	0.88	1.38	0.964	-1.35	1.58	0.54	-1 (inactive)	0.532	-3.43 (inactive)	0.519 (inactive)	3.25 (inactive)	0.266 (inactive)	1.05	0.0622	1.44	0.86	2.11
C=CCNC(=O)[C@H]1[C@@H]2C(=O)O[C@@H](c3ccccc3)[C@@H](c3ccccc3)N2[C@@H](c2ccccc2OCCO)[C@]12C(=O)N(C(=O)OCCOC)c1ccccc12	1.23	1.22	0.706	0.887	0.465	0.849	-0.276	0.583	1.07	0.206 (inactive)	0.307	-4.39 (inactive)	0.369 (inactive)	-0.195 (inactive)	6.34 (inactive)	0.618	-0.358	-0.025	0.664	1.14
C#CCN(C/C=C/c1ccccc1)[C@H](CO[Si](C)(C)C(C)(C)C)c1ccccc1	0.953	-0.786	0.329	-0.759	-0.0993	-0.187	-2.21	0.178	-0.0631	0.43 (inactive)	-0.276	-0.832 (inactive)	0.221 (inactive)	-0.0487 (inactive)	-0.626 (inactive)	-0.531	-0.0719	-0.805	-0.239	0.0896
Cc1ccc(S(=O)(=O)N2[C@@H](c3ccccc3)C(C(=O)O)=CC[C@H]2c2ccc(C#N)cc2)cc1	1.58	1.31	0.447	0.992	0.0793	-0.413	-1.38	-0.388	1.05	0.654 (inactive)	0.111	-0.478 (inactive)	-0.236 (inactive)	-0.275 (inactive)	-0.551 (inactive)	0.0546	-0.148	0.834	2.1	-0.133
COCCOC(=O)N1C(=O)[C@@]2(c3cc(C#CCCO)ccc31)[C@H](c1ccccc1OCCO)N1[C@H](c3ccccc3)[C@H](c3ccccc3)OC(=O)[C@H]1[C@@H]2C(=O)N1CCc2cc(OC)c(OC)cc2C1	1.86	1.22	0.405	0.869	1.14	1.25	-0.0868	0.786	0.546	-1.26 (inactive)	0.318	-1.07 (inactive)	0.609 (inactive)	1.72 (inactive)	0.385 (inactive)	0.321	-0.0448	1.17	1.18	1.2
COC(=O)[C@@]1(Cc2ccccc2)[C@H]2c3cc(C(=O)N4CCCC4)n(Cc4ccc(C(F)(F)F)nc4)c3C[C@H]2CN1C(=O)c1ccccc1	0.472	1.28	1.23	1.06	0.778	-0.38	1.32	0.333	1.05	2.36 (inactive)	0.836	-2.97 (inactive)	0.519 (inactive)	0.0075 (inactive)	-0.611 (inactive)	1.78	0.446	1.03	0.774	-0.878
COCCOC(=O)N1C(=O)[C@@]2(c3cc(C#CC4(O)CCCCCC4)ccc31)[C@H](C(=O)N1CCc3cc(OC)c(OC)cc3C1)[C@H]1C(=O)O[C@H](c3ccccc3)[C@H](c3ccccc3)N1[C@@H]2c1ccc(O)cc1	2.17	1.23	0.427	0.853	1.26	1.1	-0.791	0.594	0.972	-0.604 (inactive)	0.869	-1.83 (inactive)	0.0231 (inactive)	1.68 (inactive)	8.06 (active)	0.398	0.306	1.25	0.538	0.774
COCC1=C([C@H](O)CCc2ccccc2)[C@H](CO)n2c(=O)n(-c3ccccc3)c(=O)n2C1	-0.507	-0.364	-0.044	-0.325	0.0942	1.08	-0.152	-0.0597	0.361	-1.59 (inactive)	-0.419	-1.24 (inactive)	-0.84 (inactive)	0.129 (inactive)	-0.2 (inactive)	-0.101	-0.154	-0.115	-0.414	0.199
O=C1OCCC=C[C@H]2OC34C=CCN(c5ccc(Cl)cc5)C(=O)[C@H]3N(CCO)C(=O)[C@@H]4C12 (stereo not given in full)	-0.656	-0.574	-0.732	-0.262	-0.367	-1.14	-0.0109	-0.837	-0.524	-0.381 (inactive)	-0.524	0.373 (inactive)	0.108 (inactive)	-0.228 (inactive)	-0.256 (inactive)	-1.23	-0.159	-1.97	-0.0899	-0.524
